Where “and” joins values, the source holds several entries; their conditions need not be identical. Equal values may be shown once. The whole screen tested about 330,000 compounds, of which about 700 (0.21%) were called active. The sample holds actives, similar compounds and a random draw of the others, so the mix is not that of the screen.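 How the source made its calls: active means OD600 absorbance below the run mean of sample wells minus 3.6 SD, in any replicate (cut at about 0.56 in these data); inactive means the rest.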 More than one record can exist for a structure, and the calls need not agree.
Test: antibacterial activity against Escherichia coli – OD600, primary screen (AID 1053175)
Settings: Escherichia coli growth, OD600, 23 h; stronger effect = lower value
For `C=CCN1c2ccccc2[C@]23CC(C(=O)OC)N(C(=O)c4cc(C)oc4C)C2=NC(C(=O)OC)=C(C(=O)OC)C13` (stereo partly specified), the OD600 absorbance was 0.651 (inactive).
For `O=C(Nc1ccccc1C(=O)NN=Cc1ccncc1)c1ccccc1`, the OD600 absorbance was 0.706 (inactive).
In the case of `O=C(O)C1=CC(c2ccc(Br)cc2)CC(OCc2ccc(CO)cc2)O1` (stereo unspecified), the OD600 absorbance is reported as 0.678 (inactive) and 0.676 (inactive).
With `C[C@@]12C(=O)Nc3cc(Cl)ccc3C(=O)N1C1c3cc(Cl)ccc3OCC1C2c1ccccc1` (stereo partly specified) the OD600 absorbance was 0.696 (inactive).
With `O=C(NN=Cc1ccoc1)c1ccc([N+](=O)[O-])cc1` the OD600 absorbance was 0.694 (inactive).
In the case of `O=C(Nc1ccc(C(=O)N2CCOCC2)cc1)Nc1cccc(C(F)(F)F)c1`, the OD600 absorbance is reported as 0.664 (inactive).
For `CC(=NNC(=O)C1CC1)c1ccc(NC(=O)c2ccc(Br)o2)cc1`, the OD600 absorbance was 0.697 (inactive).
For `O=C(O)c1ccc(NN=Cc2ccc(-c3ccc(Cl)cc3Cl)o2)cc1`, the OD600 absorbance was 0.671 (inactive).
In the case of `COc1cccc(C=NNc2nc3ccccc3n3cnnc23)c1`, the OD600 absorbance is reported as 0.749 (inactive).
In the case of `CC(C)(C)NC(=O)CCN(N=Cc1ccccc1F)C1=NS(=O)(=O)c2ccccc21`, the OD600 absorbance is reported as 0.627 (inactive).
For `CC(=NNC(=O)c1cccc(S(=O)(=O)N2CCCC2)c1)c1ccco1`, the OD600 absorbance was 0.651 (inactive).
For `CCc1ccc(-c2nn(-c3ccccc3)cc2CSC(=N)N)cc1`, the OD600 absorbance was 0.201 (active).
With `CCCSc1ccc(C2N[C@@](CC(C)C)(C(=O)OC)C3C(=O)N(CC)C(=O)C23)cc1` (stereo partly specified) the OD600 absorbance was 0.649 (inactive).
With `Cc1occc1C(=O)NN=Cc1cccc2ccccc12` the OD600 absorbance was 0.677 (inactive).
For `CCn1cc(S(=O)(=O)c2cccc(C)c2)c(=O)c2cc(F)c(N3CCN(C)CC3)cc21`, the OD600 absorbance was 0.662 (inactive).
For `COc1cc(C=Nn2cnnc2)ccc1OCCOc1ccccc1`, the OD600 absorbance was 0.782 (inactive).
In the case of `O=C(CC=NOCc1ccc([N+](=O)[O-])cc1)Nc1ccc(Br)cc1`, the OD600 absorbance is reported as 0.631 (inactive).
With `COC(=O)NN=Cc1c[nH]c2ccccc12` the OD600 absorbance was 0.738 (inactive).
In the case of `CN1C(=O)C2C(C=Cc3ccccc3)N3C(=O)CN(Cc4ccc(-c5ccccc5)cc4)C(=O)[C@@]3(Cc3ccccc3)C2C1=O` (stereo partly specified), the OD600 absorbance is reported as 0.678 (inactive).
With `S=c1[nH]nc(-c2ccncc2)n1N=Cc1cccc2ccccc12` the OD600 absorbance was 0.739 (inactive).
For `CCOC(=O)c1ccc(-c2ccc(C=NNC(=O)CN(c3ccccc3Cl)S(C)(=O)=O)o2)cc1`, the OD600 absorbance was 0.728 (inactive).
With `CCOc1cc(C=NNc2ncnc(Cl)c2N)ccc1O` the OD600 absorbance was 0.682 (inactive).
For `C=CCc1cc(C)ccc1OCCCn1ccnc1`, the OD600 absorbance was 0.666 (inactive).
With `COc1cccc(C=NNC(=O)CSc2cccc3cccnc23)c1` the OD600 absorbance was 0.635 (inactive).
In the case of `Cc1ccc(CN2CCN(CC(=O)NN=Cc3ccc(C)o3)CC2)cc1`, the OD600 absorbance is reported as 0.613 (inactive).
For `Cc1cc(C)nc(NN=Cc2ccccc2OCc2ccccc2)n1`, the OD600 absorbance was 0.638 (inactive).
With `COc1ccc(/C=C(\NC(=O)c2ccccc2)C(=O)NN=Cc2cccnc2)cc1` the OD600 absorbance was 0.669 (inactive).
In the case of `CC(=NNc1nnc(C)c(=O)[nH]1)C(=O)O`, the OD600 absorbance is reported as 0.72 (inactive).
With `O=C(NCc1ccccc1)C1=CC(c2ccccc2)CC(OCCCCO)O1` (stereo unspecified) the OD600 absorbance was 0.622 (inactive).
With `COc1ccc(OC)c(C=Nn2c(-c3n[nH]c4c3CCC4)n[nH]c2=S)c1` the OD600 absorbance was 0.697 (inactive).
In the case of `O=C(O)COc1ccc(C=NNC(=O)c2cccc3ccccc23)cc1`, the OD600 absorbance is reported as 0.692 (inactive).
For `Cc1cc([N+](=O)[O-])cc(C)c1OCC(=O)NN=Cc1ccc(OC(=O)c2ccccc2Br)cc1`, the OD600 absorbance was 0.708 (inactive).
For `CCOC1OC(C(N)=O)=CC(c2ccccc2)C1CCCO` (stereo unspecified), the OD600 absorbance was 0.702 (inactive) and 0.686 (inactive).
For `Fc1cccc(CCN2CCNCC2Cc2ccccc2)c1` (stereo unspecified), the OD600 absorbance was 0.658 (inactive).
For `CC(NCC(=O)Nc1cc(Cl)cc(Cl)c1)c1ccccc1` (stereo unspecified), the OD600 absorbance was 0.522 (active).
With `Cc1ccc(C(=O)N2C3CN(C)C(=O)[C@@]2(Cc2ccccc2)C2C(=O)N(C)C(=O)C32)cc1` (stereo partly specified) the OD600 absorbance was 0.672 (inactive).
With `CCc1noc(C)c1C(=O)NNC(=O)c1ccc(F)cc1` the OD600 absorbance was 0.692 (inactive).
In the case of `CC(=NNS(=O)(=O)c1ccc(Br)cc1)c1ccc(-n2ccnc2)cc1`, the OD600 absorbance is reported as 0.734 (inactive).
For `O=C(CO)NN=Cc1cccc(Cl)c1Cl`, the OD600 absorbance was 0.595 (inactive).
In the case of `O=C(NN=Cc1c[nH]c2ccccc12)c1ccc(O)c(O)c1`, the OD600 absorbance is reported as 0.695 (inactive).
For `CCc1ccc(NC(=O)CC(C)=NNC(=O)OCc2ccc(OC)cc2)cc1`, the OD600 absorbance was 0.657 (inactive).
In the case of `C=Cc1ccc(C2=CC(=O)CC(c3ccc(OC)cc3)C2)cc1` (stereo unspecified), the OD600 absorbance is reported as 0.663 (inactive).
For `COC(=O)[C@]1(Cc2ccccc2)NC(c2ccc(-c3cc(C(C)=O)cs3)cc2)C2C(=O)N(C)C(=O)C21` (stereo partly specified), the OD600 absorbance was 0.738 (inactive).
With `COc1cc(C=NNC(=O)c2ccc3nc[nH]c3c2)ccc1O` the OD600 absorbance was 0.686 (inactive).
In the case of `O=C1CCCC(=NNC(=O)c2cc(NS(=O)(=O)c3cccs3)cc(NS(=O)(=O)c3cccs3)c2)C1`, the OD600 absorbance is reported as 0.669 (inactive).
In the case of `Nc1nnnn1N=Cc1ccc(O)cc1`, the OD600 absorbance is reported as 0.733 (inactive).
In the case of `CC(NC(=O)COc1ccc(C=NNC(=O)C(=O)Nc2ccccc2Br)cc1)c1ccccc1` (stereo unspecified), the OD600 absorbance is reported as 0.788 (inactive).
With `O=C(NCC(F)(F)F)Nc1nnc(C(F)(F)F)s1` the OD600 absorbance was 0.494 (active).
In the case of `CCOC(=O)C1C2COc3cc(OC)ccc3C2N2C(=O)N(c3ccc(C(F)(F)F)cc3)C(=O)[C@@]12C` (stereo partly specified), the OD600 absorbance is reported as 0.696 (inactive) and 0.712 (inactive).
For `CCc1ccc(-c2nn(-c3ccccc3C)cc2C(=O)N2CCN(C3CCS(=O)(=O)C3)CC2)cc1` (stereo unspecified), the OD600 absorbance was 0.66 (inactive).
For `Cc1nc2ccccn2c1C(=O)NN=Cc1ccc2c(c1)OCO2`, the OD600 absorbance was 0.657 (inactive).
For `COc1cc(C=NNC(=O)c2ccc3c(c2)OCCO3)c(Br)c(Br)c1O`, the OD600 absorbance was 0.727 (inactive).
With `Cc1c(CN2CCC(CO)(CCOc3ccccc3)CC2)[nH]c2ccc(Cl)cc12` the OD600 absorbance was 0.527 (active).
For `Cc1cc(C(=O)NN=Cc2cccc3ccccc23)c(C)o1`, the OD600 absorbance was 0.686 (inactive).
With `Cc1cccc(NC(=O)c2ccc([N+](=O)[O-])o2)c1` the OD600 absorbance was 0.475 (active).
In the case of `COc1ccc(S(=O)(=O)ON=C2CCCc3ccccc32)cc1`, the OD600 absorbance is reported as 0.751 (inactive).
In the case of `CCCC(CNC(CNC)C(C)O)NCCc1ccc(OC)cc1` (stereo unspecified), the OD600 absorbance is reported as 0.679 (inactive).
With `O=C(C=CNNC(=O)c1ccccc1)c1ccc(Br)cc1` the OD600 absorbance was 0.66 (inactive).
In the case of `CC(NC(=O)C(=O)NN=Cc1ccc(Cl)cc1)c1ccccc1` (stereo unspecified), the OD600 absorbance is reported as 0.673 (inactive).
In the case of `OCC1(CCOc2ccccc2)CCN(Cc2cn[nH]c2-c2ccccc2)CC1`, the OD600 absorbance is reported as 0.675 (inactive).
For `Cc1ccccc1C(=O)ON=C1CCS(=O)(=O)c2sccc21`, the OD600 absorbance was 0.706 (inactive).
For `O=C(Nc1cc(Cl)cc(Cl)c1)C(NCCCO)c1ccccc1` (stereo unspecified), the OD600 absorbance was 0.697 (inactive).
In the case of `Cc1cc(C)c(C)c(OCC(=O)ON=C(N)c2ccccn2)c1`, the OD600 absorbance is reported as 0.733 (inactive).
With `CC1COc2ccccc2N1C(=O)c1ccc(F)cc1` (stereo unspecified) the OD600 absorbance was 0.65 (inactive).
In the case of `FC(F)(F)c1cccc(NC(=S)Nc2cccc(Cl)c2)c1`, the OD600 absorbance is reported as 0.501 (active).
With `Cc1ccc(C=NNC(=O)Cn2cnc3ccccc32)o1` the OD600 absorbance was 0.676 (inactive).
For `COc1ccc(CN2C(CC(=O)O)c3ccccc3S2(=O)=O)cc1` (stereo unspecified), the OD600 absorbance was 0.676 (inactive).
In the case of `O=C(/C=C/c1ccc([N+](=O)[O-])o1)NNC(=O)c1ccc(F)cc1`, the OD600 absorbance is reported as 0.428 (active).
With `O=C(CCCN1C(=O)CCC1=O)Nc1ccc(Cl)c(C(F)(F)F)c1` the OD600 absorbance was 0.702 (inactive).
In the case of `COC(=O)c1cccc(C23CC4(C2)C(CN(CC2CCCCC2)C4c2ccccc2)C3c2ccccc2)c1` (stereo unspecified), the OD600 absorbance is reported as 0.699 (inactive).
With `CCCCNC(=O)c1cn(CC)c2cc(N3CCN(C(=O)c4ccco4)CC3)c(F)cc2c1=O` the OD600 absorbance was 0.458 (active).
In the case of `CCC1=C(OC(=O)N(CC)CC)N2C(=O)OC(=NCC(=O)OC)[C@]2(C)C2C1=CCC1C(=O)NC(=O)C12` (stereo partly specified), the OD600 absorbance is reported as 0.617 (inactive).
For `O=C(O)c1csc(NN=Cc2ccc(Br)cc2)n1`, the OD600 absorbance was 0.677 (inactive).
In the case of `O=C(O)CC1c2cc(F)ccc2S(=O)(=O)N1Cc1ccccc1` (stereo unspecified), the OD600 absorbance is reported as 0.672 (inactive).
For `COc1cc(C(=O)ON=C2C=CC(=O)C=C2C)cc(OC)c1OC`, the OD600 absorbance was 0.685 (inactive).
In the case of `CC(=NNC(=O)CCc1ccc(S(=O)(=O)N2CCOCC2)cc1)c1ccc(OC(F)F)cc1`, the OD600 absorbance is reported as 0.715 (inactive).
For `OCCCNc1nc(-c2ccccc2)c2cc(Cl)ccc2n1`, the OD600 absorbance was 0.647 (inactive).
For `C#CCNC(=O)C1=CC(c2coc3ccccc3c2=O)CC(OCc2ccc(CO)cc2)O1` (stereo unspecified), the OD600 absorbance was 0.691 (inactive) and 0.72 (inactive).
With `COc1cc(C=NNC(=O)NC23CC4CC(CC(C4)C2)C3)ccc1OCC(N)=O` the OD600 absorbance was 0.652 (inactive).
For `CCCCCCn1cc(C(=O)O)c(=O)c2cc(F)c(N3CCCCC3)cc21`, the OD600 absorbance was 0.628 (inactive).
In the case of `CCN=c1scc(C)n1N=Cc1ccsc1`, the OD600 absorbance is reported as 0.697 (inactive).
With `S=C(Nc1cccc(Cl)c1)Nc1ccc2c(c1)OCCO2` the OD600 absorbance was 0.613 (inactive).
In the case of `CCOC1OC(C(=O)N2CCN(Cc3ccc4c(c3)OCO4)CC2)=CC(c2ccc(Br)cc2)C1CCCO` (stereo unspecified), the OD600 absorbance is reported as 0.677 (inactive) and 0.735 (inactive).
With `Cc1nn(-c2ccccc2)c(C)c1C=NNC(=O)c1cc(-c2cccs2)[nH]n1` the OD600 absorbance was 0.602 (inactive).
With `COc1ccc(C(=O)ON=C2CCS(=O)(=O)c3sccc32)cc1` the OD600 absorbance was 0.66 (inactive).
For `COC(=O)c1ccc(C=NNC(=O)C2CC(=O)N(c3ccc(F)cc3)C2)cc1` (stereo unspecified), the OD600 absorbance was 0.657 (inactive).
In the case of `CCOC(=O)C1C2COc3cc(OC)ccc3C2N2C(=O)CN(Cc3ccc(C)cc3)C(=O)[C@@]12C` (stereo partly specified), the OD600 absorbance is reported as 0.699 (inactive).
For `C=C[C@]1(C)CC(OC(=O)CSCCN(CC)CC)[C@]2(C)C(C)CC[C@]3(CCC(=O)C32)C(C)C1O` (stereo partly specified), the OD600 absorbance was 0.499 (inactive) and 0.432 (active).
With `CC(C)(C)c1[nH]c2ccccc2c1C=NO` the OD600 absorbance was 0.683 (inactive).
With `CC1CN(C(C)CO)C(=O)c2cc(NC(=O)Cn3cnnn3)ccc2OC1CN(C)Cc1ccc(Cl)c(Cl)c1` (stereo unspecified) the OD600 absorbance was 0.734 (inactive).
For `CCCOc1ccc(CNC(=S)NN=Cc2ccc([N+](=O)[O-])cc2)cc1`, the OD600 absorbance was 0.66 (inactive).

Source: PubChem BioAssay AID1053175 (ICCB-Longwood Screening Facility, Harvard Medical School, 2014)
